In PubChem BioAssay (NCI):
The panel holds about 83,000 compounds, 20% with a hit somewhere; the sample as a whole holds those more often.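 Interpretation: 100, growth as untreated; towards 0, rising growth inhibition; 0, no net growth; 0 to -100, cell death. Compounds scoring below 10 were considered active.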 A number with no mark means an inactive call. Activity calls are given as the source filed them.

What follows are molecules tested on SK-MEL-2 melanoma (assay: NCI-60 one-dose screen, 48 h (100 = growth as untreated, 0 = no growth, -100 = all killed)). Settings: 10 µM unless noted.
Description: Growth inhibition of the SK-MEL-2 human tumor cell line is measured as a screen for anti-cancer activity. Cells are grown in 96 well plates and exposed to the test compound for 48 hours. Compounds are tested at a single concentration, which is 10^-5 M for most compounds. The reported endpoint is percent growth (GI% or GIPRCNT), where numbers from 0 - 100% represent growth inhibition, and numbers from -100% - 0 represent cell death. For example, a value of 40 represents 60% growth inhibition. A value of 0 means no net growth occurred over the course of the experiment. A value of -40 indicates 40% of cells at the beginning of the experiment died by the end of the experiment. A value of -100 means all cells are dead at the end of the experiment.
NCI-60 Human Tumor Cell Lines Screen was performed using the standard one-dose NCI protocol, which is described in more detail at https://dtp.cancer.gov/discovery_development/nci-60/default.htm.
Compounds with GIPRCNT values below 10 were considered active. Activity score was based on GIPRCNT using the following formula: […]
Score is 0 for GIPRCNT values of 100 or above, 50 for GIPRCNT values of 0, and 100 for GIPRCNT values of -100.

SMILES | growth
CC[C@]1(O)C[C@H]2CN(CCc3c([nH]c4ccccc34)C(C(=O)OC)(c3cc4c(cc3OC)N(C)[C@H]3[C@@](O)(C(=O)OC)[C@H](OC(C)=O)[C@]5(CC)[C@@H]6C[C@@H]6CN6CC[C@]43[C@@H]65)C2)C1 (stereo not given in full) | 45.5%
O=C(/C=C/c1ccc(F)cc1)N1CCN(C(=O)/C=C/c2ccc(C(F)(F)F)cc2)CC1 | 118%
COc1ccccc1CNCCCN1C(=O)c2ccc3c4c(ccc(c24)C1=O)C(=O)N(CCCNCCCN)C3=O | -47.3% (active)
C=C[C@H]1CCC/C=C/[C@@H]2C[C@H](O)C[C@H]2[C@H](O)/C=C/C(=O)O1 | -37.9% (active)
C=CCN1C(=O)/C(=c2\sc3n(c2=O)C2C(NN=3)N(CC)C(=O)N2CC)c2ccccc21 (stereo not given) | 46.5%
CC1=C(/C=C/C(C)=C/C=C(C(=O)O)\C(C)=C\C(=O)O)C(C)(C)CCC1 | 94.7%
O=C(Nc1ccc(Cl)cc1)c1cc(-c2ccc(Cl)cc2)c2sc(=O)[nH]c2n1 | -29.3% (active)
ClCc1c(Cl)c(Cl)c(Cl)c(CCl)c1Cl | 87.7%
COc1ccc2[nH]cc(C3(c4c[nH]c5ccc(OC)cc45)C(=O)Nc4ccc(Cl)cc43)c2c1 | 90.7%
O=[N+]([O-])c1ccc(N/N=C\c2ccc(O)cc2O)nc1 | 28.9%
Cc1csc(N/N=C/c2ccncc2)n1 | 97.7%
COc1cccc(-c2nc3sccn3c2-c2ccnc(NCCN3CCCN(C)S3(=O)=O)n2)c1 | 97.1%
O=[N+]([O-])c1ccc(N/N=C/c2ccccc2O)nc1 | 35%
CN1C(=O)N(C)C2C1NN=c1s/c(=C\c3ccc(C(F)(F)F)cc3)c(=O)n12 (stereo not given) | 47.7%
CS(=O)(=O)c1ccc(C(=O)N/N=C/c2ccccc2Cl)cc1 | 104%
C[C@H](NC(=O)c1snnc1C1CC1)c1c(F)cccc1Cl | 108%
Cc1c(C(=O)Nc2ccccc2F)sc2c(=O)[nH]cnc12 | 53.9%
COc1ccc(/C=N/NC(N)=S)c(OC)n1 | 94%
O=C(/C=C/c1ccccc1)c1c[nH]c2ccccc2c1=O | 95.5%
C[C@@H]1CC2C3CCC4=CC(=O)C=C[C@]4(C)[C@@]3(Cl)[C@@H](O)C[C@]2(C)[C@@]1(OC(=O)c1ccco1)C(=O)CCl (stereo not given in full) | 76.6%

SMILES | growth
CC(C)OC1OC(OC(C)C)C(OC(C)C)OC1OC(C)C (stereo not given) | 95.1%
CCOC(=O)C1=C(C)NC(=S)NC1c1ccccc1 (stereo not given) | 113%
CC(C)(C)c1nn(-c2ccccc2)c2c1C(=O)CSC(c1ccc3c(c1)OCO3)N2 (stereo not given) | 101%
CCCCCCCCCCCCCCCCCC(=O)OCCCCCCCCCCCCC | 112%
COc1ccc(/C=C/C(=O)CCC(=O)O)cc1OC | 97.5%
COc1cccc(C2C(C#N)=C(N)Oc3cc4c(cc32)OCO4)c1 (stereo not given) | 64.7%
ClC1=NC(Cl)C(Cl)=N/C1=N\c1ncn[nH]1 (stereo not given) | -5.62% (active)
Cc1cc(O)ccc1Sc1ccccc1[N+](=O)[O-] | 99.4%
CS(=O)(=O)c1ccc(C(=O)N/N=C/c2ccccc2O)cc1 | 40%
COc1cc2ncnc(Nc3ccc(S(=O)(=O)Nc4nccs4)cc3)c2cc1OCCCN1CCOCC1 | 99.2%
COc1cccc(NC(=O)OC(C)C)c1 | 136%
O=C1CCCN1C1CCN2CCCc3cccc1c32 (stereo not given) | 102%
CC(C)(CCc1ccccn1)C(=O)CCCc1ccccn1 | 98.7%
COc1cc(-c2nn(C(=O)NCCN3CCN(C)CC3)cc2-c2ccncc2)ccc1Cl | 89.5%
O=S1(=O)NCCCN1CCNc1nccc(-c2c(-c3cccc(O)c3)nc3sccn23)n1 | 29.4%
c1cc2c(cc1-c1cnc3nonc3n1)OCO2 | 115%
FC(F)(F)c1cc(-c2nnc3n2N=C(Cl)CS3)cc(C(F)(F)F)c1 | 123%
CNC(=O)c1c(NC(=O)c2ccc(C(C)C)cc2)sc2c1CCC(=O)C2 | -6.19% (active)
CCN(CC)c1ccc(/C=C2/NC(=O)NC2=O)cc1 | 8.13% (active)
CCCCCCCC/C=C/CCCCCCCC1=NC(C)(C)CN1C(C)C | -63.9% (active)
